Laboratory results: PubChem BioAssay (NCATS)
Values joined by “and” are separate entries in the source; they are usually repeats but may differ in a detail not shown here. Equal values may be shown once. Inconclusive results are not listed. Entries that show only a call come without a potency. Active and inactive are the calls of the source. Calls follow the shape of the dose curve; as a rule, active = well fitted inhibition curve with a large enough effect; inconclusive = small, poorly fitted or top-dose-only effect; inactive = flat fitted curve, though single readings scatter.

system: CRL-7250; assay: Cytotoxic Profiling of Annotated Libraries Using Quantitative High-Throughput Screening (AID 1296008); conditions: Five cell lines viability, CellTiter-Glo ATP luminescence, 48-72 h; max response: active compounds read low; also: nearly all actives have a fitted effect of over 60% in size
Procedure, shortened: (§1)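 Cytotoxicity was measured as CellTiter-Glo ATP luminescence, read after 10 min at room temperature. Compound treatment of the cells lasted 48 or 72 hr at 37 degrees Celsius in a qHTS format.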
Potency is read from the fitted curve at half-maximal effect.

| Compound | max response | outcome |
| --- | --- | --- |
| CN(C)CCCO[C@@H]1[C@H]2OC(C)(C)O[C@H]2O[C@@H]1C(O)CO (stereo not given in full) | -6.03% (inactive) |  |
| N[C@H]1C(O)O[C@H](CO)[C@@H](O)[C@@H]1O (stereo not given in full) | -7.05% (inactive) |  |
| O=C1O[C@H](CO)[C@@H](O)[C@H](O)[C@H]1O |  | inactive |
| NS(=O)(=O)c1cc2c(cc1C(F)(F)F)NC(Cc1ccccc1)NS2(=O)=O (stereo not given) | -4.39% (inactive) |  |
| Nc1ccc(S(=O)(=O)Nc2nccs2)cc1 | 0.415% (inactive) and -2.54% (inactive) |  |
| CC1CC(OC(=O)C(O)c2ccccc2)CC(C)(C)N1C (stereo not given) | -13.8% (inactive) |  |
| C[C@@H]1CCN(C(=O)[C@H](CCCN=C(N)N)NS(=O)(=O)c2cccc3c2NC[C@H](C)C3)[C@@H](C(=O)O)C1 | 0.468% (inactive) |  |

system: HEK293; assay: as above; conditions: Five cell lines viability, CellTiter-Glo ATP luminescence, 48-72 h; max response: active compounds read low
Procedure, shortened: as §1

| Compound | outcome | max response | Potency |
| --- | --- | --- | --- |
| N[C@H](C(=O)O)c1ccc(O)cc1 | inactive |  |  |
| N[C@@H](CSSC[C@H](N)C(=O)O)C(=O)O | inactive |  |  |
| CCCCN1CCCC[C@H]1C(=O)Nc1c(C)cccc1C |  | -17.3% (inactive) and -9.85% (inactive) |  |
| C[C@@H]1CN(c2c(F)c(F)c3c(=O)c(C(=O)O)cn(C4CC4)c3c2F)C[C@H](C)N1 |  | -18.5% (inactive) and -5.83% (inactive) |  |
| CC/C=C(\C(=O)N[C@@H]1C(=O)N2C(C(=O)OCOC(=O)C(C)(C)C)=C(COC(N)=O)CS[C@H]12)c1csc(N)n1 |  | 1.21% (inactive) |  |
| OCC(CO)N[C@H]1C[C@](O)(CO)[C@@H](O)[C@H](O)[C@H]1O | inactive |  |  |
| Cc1ncc([N+](=O)[O-])n1CC(O)CCl (stereo not given) | inactive |  |  |
| C/C(=C(\CCOP(=O)(O)O)SC(=O)c1ccccc1)N(C=O)Cc1cnc(C)nc1N | inactive |  |  |
| CC(C)C(=O)c1c(C(C)C)nn2ccccc12 |  | -1.74% (inactive) |  |
| O=C(O)[C@H](O)c1ccccc1 | inactive |  |  |
| C[C@H](NC(CCc1ccccc1)C(=O)O)C(=O)N1CCC[C@H]1C(=O)O (stereo not given in full) |  | 3.49% (inactive) |  |
| Cc1cc(N)c2ccccc2[n+]1CCCCCCCCCC[n+]1c(C)cc(N)c2ccccc21 |  |  | 1.3 µM (active) |
| COc1ccc2cc1Oc1cc3c(cc1OC)CC[N+](C)(C)[C@H]3Cc1ccc(cc1)Oc1c(OC)c(OC)cc3c1[C@@H](C2)[N+](C)(C)CC3 | inactive |  |  |
| c1ccc2c(CC3=NCCN3)cccc2c1 | inactive |  |  |
| CN(C)CCCN1c2ccccc2CCc2ccccc21 |  |  | 13.3 µM (active) |
| CC1=C(CC(=O)O)c2cc(F)ccc2/C1=C\c1ccc(S(C)(=O)=O)cc1 |  | -17.6% (inactive) |  |
| O=C(O)Cc1sc(-c2ccccc2)nc1-c1ccc(Cl)cc1 | inactive |  |  |
| C[C@H]1O[C@H](O[C@H]2[C@H](O)[C@@H](O)[C@@H](O[C@H]3[C@H](O)[C@@H](O)[C@H](O)O[C@@H]3CO)O[C@@H]2CO)[C@H](O)[C@@H](O)[C@@H]1N[C@H]1C=C(CO)[C@@H](O)[C@H](O)[C@H]1O | inactive |  |  |
| C[C@]12CC[C@@H]3c4ccc(O)cc4CC[C@H]3[C@@H]1CCC2=O | inactive |  |  |

| Compound | outcome | max response | Potency |
| --- | --- | --- | --- |
| CN(C)CC[C@@H](c1ccc(Cl)cc1)c1ccccn1 |  | -2.7% (inactive) |  |
| Nc1cc(=O)[nH]c(N)n1 |  | 4.25% (inactive) |  |
| CO/N=C(\C(=O)N[C@@H]1C(=O)N2C(C(=O)O)=C(CSc3nc(=O)c(O)nn3C)CS[C@H]12)c1csc(N)n1 | inactive |  |  |
| CCN(CC)CCOC(=O)C1(C2CCCCC2)CCCCC1 |  | -0.793% (inactive) |  |
| CC(C)(O)c1ccccc1CC[C@@H](SCC1(CC(=O)O)CC1)c1cccc(/C=C/c2ccc3ccc(Cl)cc3n2)c1 |  | 4.81% (inactive) |  |
| CC1=C(C/C=C(\C)CCC[C@H](C)CCC[C@H](C)CCCC(C)C)C(=O)c2ccccc2C1=O | inactive |  |  |
| C[C@@H]1CC[C@@]2(OC1)O[C@H]1C[C@H]3[C@@H]4CC[C@H]5C[C@@H](O)CC[C@]5(C)[C@H]4CC(=O)[C@]3(C)[C@H]1[C@@H]2C | inactive |  |  |
| C[C@@H](O)[C@H](N)C(=O)O | inactive |  |  |
| Cn1cc[nH]c1=S | inactive |  |  |
| O=C(O)[C@@H]1CSCN1 | inactive |  |  |
| C=CCn1c(=O)n([C@@H]2O[C@H](CO)[C@@H](O)[C@H]2O)c2nc(N)[nH]c(=O)c21 | inactive |  |  |
| CC1(C)S[C@@H]2[C@H](NC(=O)Cc3ccccc3)C(=O)N2[C@H]1C(=O)O (tested in a mixture with another compound) | inactive |  |  |
| CN(C)CCCO[C@@H]1[C@H]2OC(C)(C)O[C@H]2O[C@@H]1C(O)CO (stereo not given in full) | inactive |  |  |
| N[C@H]1C(O)O[C@H](CO)[C@@H](O)[C@@H]1O (stereo not given in full) | inactive |  |  |
| O=C1O[C@H](CO)[C@@H](O)[C@H](O)[C@H]1O | inactive |  |  |
| NS(=O)(=O)c1cc2c(cc1C(F)(F)F)NC(Cc1ccccc1)NS2(=O)=O (stereo not given) | inactive |  |  |
| Nc1ccc(S(=O)(=O)Nc2nccs2)cc1 |  | 3.95% (inactive) and -4.18% (inactive) |  |
| CC1CC(OC(=O)C(O)c2ccccc2)CC(C)(C)N1C (stereo not given) | inactive |  |  |
| C[C@@H]1CCN(C(=O)[C@H](CCCN=C(N)N)NS(=O)(=O)c2cccc3c2NC[C@H](C)C3)[C@@H](C(=O)O)C1 | inactive |  |  |
